The nature of experiment [1]: binders of probe aFSTL3 on microarray, primary screen, stem cell growth factor project, biochemical, small-molecule microarray, fluorescence 635/667 (AID 1064).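 Note: measures binding of the biotinylated anti-FSTL3 antibody to printed compounds.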 Particulars: higher = more signal.
Experiment [2] in a line: binders from COS7 lysate, DM2A8 probe, primary screen, torsin A project, cell lysate, small-molecule microarray, fluorescence 635/667 (AID 1065). Particulars: higher = more signal, COS7 lysate expressing mutant human TOR1A.
Experiment [3] is described as follows: binders of probe aFGF2 on microarray, primary screen, stem cell growth factor project, biochemical, small-molecule microarray, fluorescence 635/667 (AID 1067).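 Note: measures binding of biotinylated aFGF2 protein to printed compounds on slides; z-score merges feature fluorescence and signal-to-noise across triplicate slides.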 Particulars: higher = more signal.
Experiment [4] can be described thus: binders of probe aFGF10 on microarray, primary screen, stem cell growth factor project, biochemical, small-molecule microarray, fluorescence 635/667 (AID 1071).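 Note: score merges 667 nm spot intensity and signal to noise from triplicate slides.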 Conditions: higher = more signal.
Experiment [5] deals with Neurogenic locus notch homolog protein 2 (Homo sapiens) (UniProt Q04721). Put plainly: Notch2 binders on small-molecule microarrays, primary screen, biochemical, small-molecule microarray, 635 nm fluorescence, stem cell growth factors (AID 1073). Particulars: Notch2 binding, higher = more signal.
For experiment [6], the target named is Pro-neuregulin-1, membrane-bound isoform (Homo sapiens) (UniProt Q02297). Put plainly: NRG1 binders on small-molecule microarrays, primary screen, psychiatric disease protein project, biochemical, small-molecule microarray, fluorescence 635/667 (AID 1075).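 Note: score combines 667 nm spot fluorescence with signal to noise.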 Conditions: NRG1 binding, 635 nm fluorescence, higher = more signal.
The subject of experiment [7] is Neuregulin-1 EGF-like domain. Put plainly: binders of neuregulin-1 EGF-like domain, primary screen, biochemical, small-molecule microarray, 635 nm fluorescence (AID 1081).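 Note: binding of the protein to compounds printed on small-molecule microarray slides.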 Conditions: small-molecule microarray binding, higher = more signal.
Experiment [8] in a line: FRG1 promoter luciferase signal modulators, primary screen, FRG1 inhibition for FSHD, cell-based, C2C12 myotubes, firefly/Renilla luciferase, luminescence (AID 1084). Particulars: higher = more signal, called active from +8 up or from −8 down.
The nature of experiment [9]: binders of probe aFST on microarray, primary screen, stem cell growth factor project, biochemical, small-molecule microarray, fluorescence 635/667 (AID 1086).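 Note: score merges 667 nm fluorescence with signal-to-noise of each printed compound spot.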 Conditions: higher = more signal.
Experiment [10] in a line: binders of probe aHhip on microarray, primary screen, stem cell growth factor project, biochemical, small-molecule microarray, fluorescence 635/667 (AID 1087).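 Note: score merges spot fluorescence at 667nm with spot signal to noise ratio.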 Particulars: higher = more signal.
Experiment [11] concerns PRMT1 (protein arginine N-methyltransferase 1). Kind of experiment: PRMT1 binders on small-molecule microarrays, primary screen, biochemical, small-molecule microarray, 635 nm fluorescence (AID 1088).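 Note: binding of Prmt1 protein to compounds spotted on small-molecule microarray slides.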 Particulars: small-molecule microarray binding, higher = more signal.
Experiment [12] is described as follows: yeast growth modulation, basal conditions, primary screen, YJM789 clinical isolate, OD600, 24 h (AID 1089).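 Note: growth of clinical yeast isolate S. cerevisiae YJM 789 seeded 1000 cells per well; test concentration not given here.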 Conditions: S. cerevisiae YJM789 growth, higher = more signal, called active from +8 up or from −8 down.
Experiment [13] can be described thus: fission yeast growth modulation, primary screen, strain 972, OD600, 24 h, no modulator (AID 1090).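 Note: basal condition with compound alone and no growth modifier present; test concentration not given here.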 Particulars: S. pombe 972 growth, higher = more signal, called active from +8 up or from −8 down.
Experiment [14] in a line: S. cerevisiae growth modulation with rapamycin, primary screen, strain BY4716, OD600, 96 h (AID 1091). Note: test concentration not given here. Conditions: higher = more signal, called active from +8 up or from −8 down.
Experiment [15] addresses Torsin-1A-interacting protein 2 (Homo sapiens) (UniProt Q8NFQ8). Kind of experiment: LULL1 binders on small-molecule microarray, primary screen, cell lysate, human LULL1 lysate, 635/667 nm fluorescence (AID 1092).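 Note: probe is lysate of COS7 cells overexpressing human LULL1; score merges per-feature 667 nm fluorescence with signal-to-noise.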 Particulars: hLULL1 lysate binding, 635 nm fluorescence, higher = more signal.
Experiment [16] can be described thus: E. coli growth modulation, two-sided OD650, primary screen, E. coli filamentation project, strain DRC41, 24 h (AID 1093).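 Note: MC1000 strain lacking acrAB efflux and sulA so SOS filamentation is blocked; test concentration not given here.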 Particulars: OD650, 24 h, higher = more signal, called active from +8 up or from −8 down.
Experiment [17] in a line: small-molecule microarray binders of probe aLefty2, primary screen, biochemical, biotinylated probe, 635/667 nm fluorescence (AID 1094).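 Note: score merges spot fluorescence near 667 nm with spot signal-to-noise ratio.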 Conditions: higher = more signal.
Experiment [18] relates to Noggin (protein binding on small-molecule microarray). Put plainly: Noggin binders on small-molecule microarray, primary screen, biochemical, 635/667 nm fluorescence (AID 1095).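 Note: score merges 667 nm feature fluorescence with signal to noise over triplicate slides.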 Conditions: 635 nm fluorescence, higher = more signal.
Experiment [19] deals with Neurogenic locus notch homolog protein 3 (Homo sapiens) (UniProt Q9UM47). Put plainly: NOTCH3 binders on small-molecule microarray, primary screen, biochemical, 635/667 nm fluorescence (AID 1096). Conditions: NOTCH3 binding, 635 nm fluorescence, higher = more signal.
A short description of experiment [20]: small-molecule microarray binders of probe aEGFR, primary screen, biochemical, biotinylated probe, 635/667 nm fluorescence (AID 1097).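 Note: probe is a biotinylated anti-EGFR antibody binding compounds printed on slides; score combines fluorescence near 667 nm and signal to noise of each spot.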 Particulars: higher = more signal.

SMILES strings stand for the structures. Calls of active or inactive are those of the source.

Sequence of Neurogenic locus notch homolog protein 3 (Homo sapiens) (Q9UM47 whole entry, looked up): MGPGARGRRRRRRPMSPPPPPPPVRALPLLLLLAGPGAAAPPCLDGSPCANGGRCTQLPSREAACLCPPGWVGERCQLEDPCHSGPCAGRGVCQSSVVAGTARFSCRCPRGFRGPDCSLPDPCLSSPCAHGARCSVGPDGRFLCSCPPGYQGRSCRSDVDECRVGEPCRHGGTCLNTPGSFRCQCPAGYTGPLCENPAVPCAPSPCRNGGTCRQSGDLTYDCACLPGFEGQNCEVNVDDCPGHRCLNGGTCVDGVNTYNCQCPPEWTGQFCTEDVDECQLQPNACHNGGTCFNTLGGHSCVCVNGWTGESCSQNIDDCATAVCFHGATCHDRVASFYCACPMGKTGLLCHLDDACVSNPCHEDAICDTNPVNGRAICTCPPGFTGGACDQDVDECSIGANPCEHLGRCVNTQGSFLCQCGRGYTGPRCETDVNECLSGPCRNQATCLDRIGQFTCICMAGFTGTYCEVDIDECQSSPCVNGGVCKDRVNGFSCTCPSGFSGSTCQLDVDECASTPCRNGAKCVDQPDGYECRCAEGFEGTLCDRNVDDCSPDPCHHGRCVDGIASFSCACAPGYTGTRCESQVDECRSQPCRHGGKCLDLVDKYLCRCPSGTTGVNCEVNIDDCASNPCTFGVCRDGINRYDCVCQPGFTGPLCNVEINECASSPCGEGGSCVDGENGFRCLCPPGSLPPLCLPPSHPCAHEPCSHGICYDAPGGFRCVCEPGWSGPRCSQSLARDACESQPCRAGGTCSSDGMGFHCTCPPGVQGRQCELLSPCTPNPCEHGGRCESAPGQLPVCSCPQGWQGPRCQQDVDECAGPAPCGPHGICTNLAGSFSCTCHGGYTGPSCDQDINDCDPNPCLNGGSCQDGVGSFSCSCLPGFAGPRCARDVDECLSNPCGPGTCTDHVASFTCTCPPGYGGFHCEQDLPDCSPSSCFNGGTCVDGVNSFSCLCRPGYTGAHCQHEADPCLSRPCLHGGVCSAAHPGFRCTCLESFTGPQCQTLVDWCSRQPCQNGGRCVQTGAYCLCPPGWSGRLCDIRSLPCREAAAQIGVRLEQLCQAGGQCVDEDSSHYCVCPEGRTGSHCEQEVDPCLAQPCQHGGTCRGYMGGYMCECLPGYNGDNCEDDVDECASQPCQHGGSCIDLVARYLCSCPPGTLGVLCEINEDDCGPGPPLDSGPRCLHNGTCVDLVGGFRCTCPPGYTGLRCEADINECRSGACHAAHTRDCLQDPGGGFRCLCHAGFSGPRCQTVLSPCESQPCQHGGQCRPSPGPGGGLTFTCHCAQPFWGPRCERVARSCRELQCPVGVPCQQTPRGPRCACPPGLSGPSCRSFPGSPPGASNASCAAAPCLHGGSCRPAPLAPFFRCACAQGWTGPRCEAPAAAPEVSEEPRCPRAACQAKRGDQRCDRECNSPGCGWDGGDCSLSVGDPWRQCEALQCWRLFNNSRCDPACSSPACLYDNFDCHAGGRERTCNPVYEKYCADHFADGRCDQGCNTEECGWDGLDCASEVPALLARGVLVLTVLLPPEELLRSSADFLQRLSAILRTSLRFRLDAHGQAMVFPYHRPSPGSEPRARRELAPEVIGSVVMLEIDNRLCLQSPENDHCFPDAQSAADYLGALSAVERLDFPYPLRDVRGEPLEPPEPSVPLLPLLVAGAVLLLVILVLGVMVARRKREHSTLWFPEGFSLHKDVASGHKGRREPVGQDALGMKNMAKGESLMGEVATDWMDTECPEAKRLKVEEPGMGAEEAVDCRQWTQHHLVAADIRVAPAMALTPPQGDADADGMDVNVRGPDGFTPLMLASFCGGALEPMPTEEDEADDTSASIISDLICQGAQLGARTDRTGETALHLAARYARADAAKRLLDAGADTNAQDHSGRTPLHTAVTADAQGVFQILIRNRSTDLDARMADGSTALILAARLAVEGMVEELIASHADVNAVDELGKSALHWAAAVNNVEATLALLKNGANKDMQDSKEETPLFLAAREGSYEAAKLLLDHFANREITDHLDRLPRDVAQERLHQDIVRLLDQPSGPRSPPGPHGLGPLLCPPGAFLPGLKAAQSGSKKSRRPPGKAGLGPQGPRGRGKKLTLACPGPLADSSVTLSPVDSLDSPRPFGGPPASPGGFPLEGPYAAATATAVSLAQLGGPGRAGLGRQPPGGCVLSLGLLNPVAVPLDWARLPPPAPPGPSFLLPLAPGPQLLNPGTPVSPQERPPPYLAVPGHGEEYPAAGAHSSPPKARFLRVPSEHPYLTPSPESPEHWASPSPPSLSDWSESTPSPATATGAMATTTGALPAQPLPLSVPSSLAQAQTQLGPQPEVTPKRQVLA
Sequence of Torsin-1A-interacting protein 2 (Homo sapiens) (Q8NFQ8 whole entry, looked up): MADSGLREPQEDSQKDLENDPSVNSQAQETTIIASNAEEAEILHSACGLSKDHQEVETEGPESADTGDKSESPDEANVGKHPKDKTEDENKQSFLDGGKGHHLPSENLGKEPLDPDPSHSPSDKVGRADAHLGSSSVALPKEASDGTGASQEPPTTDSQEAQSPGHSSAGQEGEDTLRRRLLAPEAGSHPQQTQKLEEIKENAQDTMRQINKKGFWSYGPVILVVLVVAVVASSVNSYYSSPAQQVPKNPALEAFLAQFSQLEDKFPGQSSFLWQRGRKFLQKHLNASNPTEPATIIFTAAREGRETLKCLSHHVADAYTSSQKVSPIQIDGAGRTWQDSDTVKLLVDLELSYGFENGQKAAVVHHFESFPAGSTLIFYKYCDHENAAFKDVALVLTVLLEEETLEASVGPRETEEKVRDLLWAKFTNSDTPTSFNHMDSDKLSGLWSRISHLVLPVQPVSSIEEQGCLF
Sequence of Pro-neuregulin-1, membrane-bound isoform (Homo sapiens) (Q02297 whole entry, looked up, the tested form may be a part, canonical isoform): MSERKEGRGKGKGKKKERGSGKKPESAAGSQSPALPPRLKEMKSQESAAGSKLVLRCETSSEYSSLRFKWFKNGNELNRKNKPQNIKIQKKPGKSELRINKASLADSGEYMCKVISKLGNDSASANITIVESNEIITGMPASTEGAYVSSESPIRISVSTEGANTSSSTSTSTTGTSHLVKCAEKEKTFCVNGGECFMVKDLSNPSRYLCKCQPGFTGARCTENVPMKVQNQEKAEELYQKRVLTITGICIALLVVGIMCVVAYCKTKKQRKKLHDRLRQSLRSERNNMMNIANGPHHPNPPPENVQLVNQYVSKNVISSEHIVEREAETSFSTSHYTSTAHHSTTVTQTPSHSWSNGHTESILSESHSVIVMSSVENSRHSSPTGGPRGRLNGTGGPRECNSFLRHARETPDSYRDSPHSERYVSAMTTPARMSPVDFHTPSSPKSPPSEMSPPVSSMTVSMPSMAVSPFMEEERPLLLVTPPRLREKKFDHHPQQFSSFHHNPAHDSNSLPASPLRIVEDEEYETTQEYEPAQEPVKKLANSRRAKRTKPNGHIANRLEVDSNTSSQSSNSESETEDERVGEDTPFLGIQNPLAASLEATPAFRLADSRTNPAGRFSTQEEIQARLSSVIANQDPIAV

For the molecule `CCCC=C(CCC)[C@@H](NC(=O)OCC(C)C)c1ccc(C(=O)OC)cc1`, the composite z-score is -0.443 in [1]; 0.477 in [2]; -0.0596 in experiment [3]; 0.161 in experiment [4]; 0.638 in experiment [5]; 0.224 in [6]. In addition, the composite z-score in [7] turned out to be 0.362; in experiment [9], 0.107; in experiment [10], 2.35; in experiment [11], 0.586; in experiment [15], 0.893; in [17] it was 0.0506. Besides, the composite z-score in experiment [18] was 0.421; in [19] it was 0.621; in experiment [20], -0.123. Also, the z-score was -0.705 (inactive) in experiment [8]; -0.245 (inactive) in experiment [12]; 0.354 (inactive) in experiment [13]; -0.894 (inactive) in [14]; 0.0664 (inactive) in experiment [16].
For `C=CCN1Cc2ccccc2[C@H]2OC(c3ccc(OCCCO)cc3)=N[C@@]2(CCS(=O)(=O)c2ccccc2)C1=O`, the composite z-score in experiment [1] was 1.14; in experiment [2], 0.852; in [3], 0.0814; in experiment [4], 0.201; in experiment [5], 1.47; in experiment [6], 1.61. For the same molecule, the composite z-score in [7] is 1.35; in [9], 0.932; in experiment [10], -0.226; in experiment [11], 1.55; in experiment [15] it was 2.29; in experiment [17], 0.319. In addition, the values for the composite z-score in experiment [18], in experiment [19] and in [20] were 1.33, 1.05 and 0.124, respectively. Further, the z-score in [8] was -0.908 (inactive); in [12] it was 0.601 (inactive); in experiment [13], 0.546 (inactive); in experiment [14], 5.35 (inactive); in [16], 0.557 (inactive).
On to `O=C1C[C@@](C(=O)NC2CC2)(c2ccc([N+](=O)[O-])cc2)[C@@H](c2ccc(CO)cc2)N1C1CCCCC1`, for which the composite z-score in experiment [1] was -0.281; in experiment [2], 0.286; in [3] it was 0.0626; in [4] it was 0.907; in experiment [5] it was 0.804; in experiment [6] it was 1.81. In addition, the composite z-score in [7] is 1.3; in experiment [9], 0.832; in experiment [10] it was 0.164; in experiment [11] it was 1.52; in experiment [15], 3.12; in experiment [17], -0.0139. Moreover, the composite z-score in experiment [18] is 1.74; in experiment [19], 1.07; in [20], -0.0828. For the same molecule, the z-score is -0.534 (inactive) in experiment [8]; -1.19 (inactive) in experiment [12]; -2.19 (inactive) in experiment [13]; -2.54 (inactive) in experiment [14]; 0.778 (inactive) in experiment [16].
For the molecule `COc1ccc(C(O)C2C=CC3C(=O)N(C)C(=O)C3N2N(c2ccccc2)c2ccccc2)cc1` (stereo not given), the composite z-score in [1] is 0.967; in experiment [2], 1.17; in [3] it was 0.0148; in [4], 0.209; in experiment [5], 1.41; in [6] it was 0.941. In addition, the composite z-score in experiment [7] is 1.22; in experiment [9], 0.982; in experiment [10], 0.0972; in experiment [11] it was 0.923; in [15] it was 2.18; in [17] it was 0.276. Besides, the results for the composite z-score in experiment [18], in experiment [19] and in [20] were 0.269, 0.791 and -0.111, respectively. Moreover, the z-score in experiment [8] was 0.57 (inactive); in experiment [12], -0.054 (inactive); in [13], 0.733 (inactive); in experiment [14] it was 1.08 (inactive); in experiment [16], -0.994 (inactive).
Turning to `CC1CC/C=C\[C@H]2OC34C=CCN(Cc5ccccc5)C(=O)[C@H]3N(CCCCCCO)C(=O)[C@@H]4C2C(=O)O1` (stereo not given in full), the composite z-score in [1] was 0.261; in [2], 0.96; in experiment [3], -0.116; in experiment [4], -0.994; in [5], -0.763; in [6], 1.91. Further, the composite z-score is 1.19 in experiment [7]; -0.696 in experiment [9]; -0.226 in experiment [10]; 0.661 in [11]; 2.31 in experiment [15]; -0.163 in experiment [17]. The values for the composite z-score in experiment [18], in experiment [19] and in experiment [20] were -1.78, -0.397 and -0.0773, respectively. Besides, the z-score in [8] was -0.1 (inactive); in [12] it was -0.617 (inactive); in [13], -0.623 (inactive); in experiment [14], -0.482 (inactive); in [16], 0.246 (inactive).

Source of the values: PubChem BioAssay.
